According to ChEMBL document CHEMBL2218924, “A broad activity screen in support of a chemogenomic map for kinase signalling research and drug discovery” (Biochem J, 2013):

How the values were obtained:
[1] = molecular target: T1, Ephrin type-A receptor 3 (Homo sapiens) (UniProt P29320); conditions: at 10 µM
T1 sequence (whole entry): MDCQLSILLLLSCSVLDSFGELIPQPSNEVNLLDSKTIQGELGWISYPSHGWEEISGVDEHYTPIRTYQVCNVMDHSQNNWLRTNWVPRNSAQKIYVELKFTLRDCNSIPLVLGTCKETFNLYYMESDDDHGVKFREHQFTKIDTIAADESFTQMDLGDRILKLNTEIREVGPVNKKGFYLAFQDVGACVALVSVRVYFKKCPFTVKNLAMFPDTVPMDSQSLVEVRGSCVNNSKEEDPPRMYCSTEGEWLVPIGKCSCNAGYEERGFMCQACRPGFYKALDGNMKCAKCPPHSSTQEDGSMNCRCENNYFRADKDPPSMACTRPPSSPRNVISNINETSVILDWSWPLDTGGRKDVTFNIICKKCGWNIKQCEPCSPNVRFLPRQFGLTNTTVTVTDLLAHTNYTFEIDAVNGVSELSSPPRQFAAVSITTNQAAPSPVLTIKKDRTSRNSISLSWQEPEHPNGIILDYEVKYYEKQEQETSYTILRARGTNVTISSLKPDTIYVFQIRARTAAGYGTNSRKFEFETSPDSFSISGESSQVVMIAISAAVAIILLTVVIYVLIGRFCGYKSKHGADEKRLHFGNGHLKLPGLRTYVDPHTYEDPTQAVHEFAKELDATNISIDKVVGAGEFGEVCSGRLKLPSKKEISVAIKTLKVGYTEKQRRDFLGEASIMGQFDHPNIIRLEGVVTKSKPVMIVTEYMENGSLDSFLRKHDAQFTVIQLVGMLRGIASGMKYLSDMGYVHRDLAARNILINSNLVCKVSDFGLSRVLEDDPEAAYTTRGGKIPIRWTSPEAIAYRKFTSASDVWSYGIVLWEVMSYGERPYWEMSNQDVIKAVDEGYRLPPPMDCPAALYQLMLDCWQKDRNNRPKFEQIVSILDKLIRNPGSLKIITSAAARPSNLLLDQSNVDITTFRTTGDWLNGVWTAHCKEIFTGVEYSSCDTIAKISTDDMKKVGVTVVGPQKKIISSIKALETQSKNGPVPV

[2] = molecular target: Ephrin type-A receptor 5 (Homo sapiens) (UniProt P54756); conditions: at 10 µM
[3] = molecular target: Ephrin type-A receptor 7 (Homo sapiens) (UniProt Q15375); conditions: at 1 µM
[4] = molecular target: Ephrin type-A receptor 7 (Homo sapiens) (UniProt Q15375); conditions: at 10 µM
[5] = molecular target: T2, Ephrin type-A receptor 8 (Homo sapiens) (UniProt P29322); conditions: at 1 µM
T2 sequence (whole entry): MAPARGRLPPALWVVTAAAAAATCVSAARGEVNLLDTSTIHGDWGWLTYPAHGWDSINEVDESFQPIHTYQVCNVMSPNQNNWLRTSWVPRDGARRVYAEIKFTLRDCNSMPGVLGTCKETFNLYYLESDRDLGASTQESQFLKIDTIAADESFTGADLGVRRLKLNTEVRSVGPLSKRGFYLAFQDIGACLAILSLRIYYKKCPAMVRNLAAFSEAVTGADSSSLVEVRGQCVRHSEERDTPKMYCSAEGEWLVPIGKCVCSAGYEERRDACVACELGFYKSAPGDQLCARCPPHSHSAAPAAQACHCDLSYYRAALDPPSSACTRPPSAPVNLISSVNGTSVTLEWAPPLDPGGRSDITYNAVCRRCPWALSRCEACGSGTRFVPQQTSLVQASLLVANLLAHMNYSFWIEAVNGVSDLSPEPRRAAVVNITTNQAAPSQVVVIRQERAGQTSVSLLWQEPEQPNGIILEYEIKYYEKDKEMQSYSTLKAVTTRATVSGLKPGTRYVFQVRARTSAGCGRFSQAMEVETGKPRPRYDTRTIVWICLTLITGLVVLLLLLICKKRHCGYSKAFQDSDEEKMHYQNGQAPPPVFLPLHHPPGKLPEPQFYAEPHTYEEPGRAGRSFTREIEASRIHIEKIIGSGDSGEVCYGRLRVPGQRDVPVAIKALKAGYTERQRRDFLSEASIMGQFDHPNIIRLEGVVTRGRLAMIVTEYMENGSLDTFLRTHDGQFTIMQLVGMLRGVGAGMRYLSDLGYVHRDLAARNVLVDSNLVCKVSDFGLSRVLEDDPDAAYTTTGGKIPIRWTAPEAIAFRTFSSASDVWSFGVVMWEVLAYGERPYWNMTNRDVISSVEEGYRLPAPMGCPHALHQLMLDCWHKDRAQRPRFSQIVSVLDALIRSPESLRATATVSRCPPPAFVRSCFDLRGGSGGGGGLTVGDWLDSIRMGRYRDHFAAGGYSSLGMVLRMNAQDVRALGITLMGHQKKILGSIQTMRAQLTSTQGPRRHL

[6] = molecular target: T2, Ephrin type-A receptor 8 (Homo sapiens); conditions: at 10 µM
[7] = molecular target: T3, Ephrin type-B receptor 1 (Homo sapiens) (UniProt P54762); conditions: at 1 µM
T3 sequence (whole entry): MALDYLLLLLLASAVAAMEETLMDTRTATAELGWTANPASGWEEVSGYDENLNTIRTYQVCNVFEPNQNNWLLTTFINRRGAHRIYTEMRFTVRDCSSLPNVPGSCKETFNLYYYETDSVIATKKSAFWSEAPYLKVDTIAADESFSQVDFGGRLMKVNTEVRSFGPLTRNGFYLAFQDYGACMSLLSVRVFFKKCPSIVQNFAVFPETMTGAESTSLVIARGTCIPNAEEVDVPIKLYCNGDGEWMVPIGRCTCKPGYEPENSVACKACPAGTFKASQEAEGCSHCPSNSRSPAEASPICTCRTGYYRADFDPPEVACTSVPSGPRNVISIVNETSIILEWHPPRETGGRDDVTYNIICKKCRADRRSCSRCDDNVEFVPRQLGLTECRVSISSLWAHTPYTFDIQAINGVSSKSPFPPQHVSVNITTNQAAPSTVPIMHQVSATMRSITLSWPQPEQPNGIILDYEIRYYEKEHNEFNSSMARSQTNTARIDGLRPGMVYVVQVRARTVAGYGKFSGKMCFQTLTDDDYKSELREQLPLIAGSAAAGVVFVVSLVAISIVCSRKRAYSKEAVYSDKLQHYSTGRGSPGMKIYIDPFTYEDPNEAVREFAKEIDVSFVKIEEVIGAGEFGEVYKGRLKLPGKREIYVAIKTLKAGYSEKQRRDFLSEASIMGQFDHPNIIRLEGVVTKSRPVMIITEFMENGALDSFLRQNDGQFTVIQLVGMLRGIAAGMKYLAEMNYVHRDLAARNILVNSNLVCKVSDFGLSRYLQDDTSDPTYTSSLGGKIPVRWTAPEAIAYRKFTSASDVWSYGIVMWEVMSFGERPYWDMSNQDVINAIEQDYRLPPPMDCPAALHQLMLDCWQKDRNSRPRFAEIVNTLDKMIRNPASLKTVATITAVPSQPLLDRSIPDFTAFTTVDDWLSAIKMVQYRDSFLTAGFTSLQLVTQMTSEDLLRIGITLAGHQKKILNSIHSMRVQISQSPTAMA

[8] = molecular target: T3, Ephrin type-B receptor 1 (Homo sapiens); conditions: at 10 µM
[9] = molecular target: T4, Ephrin type-B receptor 2 (Homo sapiens) (UniProt P29323); conditions: at 1 µM
T4 sequence (whole entry): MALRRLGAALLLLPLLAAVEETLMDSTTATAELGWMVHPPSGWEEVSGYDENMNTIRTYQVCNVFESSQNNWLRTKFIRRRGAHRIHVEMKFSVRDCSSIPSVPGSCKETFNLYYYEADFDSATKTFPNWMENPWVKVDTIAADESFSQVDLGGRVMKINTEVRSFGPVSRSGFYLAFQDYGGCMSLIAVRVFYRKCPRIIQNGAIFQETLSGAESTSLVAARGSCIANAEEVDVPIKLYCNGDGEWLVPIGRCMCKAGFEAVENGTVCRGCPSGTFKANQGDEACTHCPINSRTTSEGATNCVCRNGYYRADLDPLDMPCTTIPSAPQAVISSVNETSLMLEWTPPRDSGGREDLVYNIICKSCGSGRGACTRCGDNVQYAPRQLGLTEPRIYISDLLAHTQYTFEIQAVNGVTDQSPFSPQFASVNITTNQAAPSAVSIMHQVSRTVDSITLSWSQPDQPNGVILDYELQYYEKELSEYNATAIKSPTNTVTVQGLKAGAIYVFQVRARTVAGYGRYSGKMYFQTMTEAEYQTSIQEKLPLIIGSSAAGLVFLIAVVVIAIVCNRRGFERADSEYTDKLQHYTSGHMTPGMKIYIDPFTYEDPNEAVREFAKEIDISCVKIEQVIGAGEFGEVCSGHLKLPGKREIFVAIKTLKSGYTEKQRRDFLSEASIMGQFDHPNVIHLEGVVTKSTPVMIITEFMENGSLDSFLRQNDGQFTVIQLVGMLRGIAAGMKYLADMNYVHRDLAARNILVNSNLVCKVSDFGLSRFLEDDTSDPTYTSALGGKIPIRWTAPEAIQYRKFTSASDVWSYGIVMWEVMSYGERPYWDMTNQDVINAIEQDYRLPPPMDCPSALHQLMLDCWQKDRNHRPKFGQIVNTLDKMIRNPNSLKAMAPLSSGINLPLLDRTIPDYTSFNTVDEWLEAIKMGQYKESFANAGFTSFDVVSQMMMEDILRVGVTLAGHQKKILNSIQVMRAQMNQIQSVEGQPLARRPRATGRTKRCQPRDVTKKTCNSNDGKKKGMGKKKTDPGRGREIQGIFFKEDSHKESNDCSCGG

[10] = molecular target: T5, Ephrin type-B receptor 4 (Homo sapiens) (UniProt P54760); conditions: at 1 µM
T5 sequence (whole entry): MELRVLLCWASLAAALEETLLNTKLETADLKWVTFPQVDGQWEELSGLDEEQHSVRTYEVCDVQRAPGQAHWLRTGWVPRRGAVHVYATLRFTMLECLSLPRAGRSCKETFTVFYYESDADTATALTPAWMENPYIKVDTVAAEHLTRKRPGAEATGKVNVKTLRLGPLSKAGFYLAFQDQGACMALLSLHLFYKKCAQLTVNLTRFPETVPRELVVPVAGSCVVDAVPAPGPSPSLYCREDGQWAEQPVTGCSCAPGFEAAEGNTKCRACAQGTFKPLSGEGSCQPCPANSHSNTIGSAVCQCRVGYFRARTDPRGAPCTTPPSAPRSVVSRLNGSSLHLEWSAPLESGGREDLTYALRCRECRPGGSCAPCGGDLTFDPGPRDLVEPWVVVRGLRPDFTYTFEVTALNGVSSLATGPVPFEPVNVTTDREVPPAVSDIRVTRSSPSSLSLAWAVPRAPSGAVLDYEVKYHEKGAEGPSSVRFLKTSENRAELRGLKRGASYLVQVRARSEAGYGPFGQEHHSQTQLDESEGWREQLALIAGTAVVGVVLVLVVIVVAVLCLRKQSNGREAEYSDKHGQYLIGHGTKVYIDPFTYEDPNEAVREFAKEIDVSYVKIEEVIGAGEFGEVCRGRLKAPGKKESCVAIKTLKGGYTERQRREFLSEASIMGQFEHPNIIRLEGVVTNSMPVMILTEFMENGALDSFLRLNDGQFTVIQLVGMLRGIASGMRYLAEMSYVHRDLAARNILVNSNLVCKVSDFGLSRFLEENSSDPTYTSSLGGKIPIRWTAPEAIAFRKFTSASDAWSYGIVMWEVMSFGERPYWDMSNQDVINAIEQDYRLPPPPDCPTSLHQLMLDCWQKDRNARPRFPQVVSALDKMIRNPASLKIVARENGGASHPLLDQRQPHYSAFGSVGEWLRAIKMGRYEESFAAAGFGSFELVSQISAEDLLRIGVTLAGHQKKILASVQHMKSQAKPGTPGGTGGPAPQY

[11] = molecular target: Receptor tyrosine-protein kinase erbB-4 (Homo sapiens) (UniProt Q15303); conditions: at 1 µM
[12] = molecular target: Receptor tyrosine-protein kinase erbB-4 (Homo sapiens) (UniProt Q15303); conditions: at 10 µM
[13] = molecular target: Focal adhesion kinase 1 (Homo sapiens) (UniProt Q05397); conditions: at 1 µM
[14] = molecular target: T4, Ephrin type-B receptor 2 (Homo sapiens); conditions: at 10 µM
[15] = molecular target: T5, Ephrin type-B receptor 4 (Homo sapiens); conditions: at 10 µM

Ephrin type-A receptor 7 (Homo sapiens), sequence (Q15375 28-998 limits assumed): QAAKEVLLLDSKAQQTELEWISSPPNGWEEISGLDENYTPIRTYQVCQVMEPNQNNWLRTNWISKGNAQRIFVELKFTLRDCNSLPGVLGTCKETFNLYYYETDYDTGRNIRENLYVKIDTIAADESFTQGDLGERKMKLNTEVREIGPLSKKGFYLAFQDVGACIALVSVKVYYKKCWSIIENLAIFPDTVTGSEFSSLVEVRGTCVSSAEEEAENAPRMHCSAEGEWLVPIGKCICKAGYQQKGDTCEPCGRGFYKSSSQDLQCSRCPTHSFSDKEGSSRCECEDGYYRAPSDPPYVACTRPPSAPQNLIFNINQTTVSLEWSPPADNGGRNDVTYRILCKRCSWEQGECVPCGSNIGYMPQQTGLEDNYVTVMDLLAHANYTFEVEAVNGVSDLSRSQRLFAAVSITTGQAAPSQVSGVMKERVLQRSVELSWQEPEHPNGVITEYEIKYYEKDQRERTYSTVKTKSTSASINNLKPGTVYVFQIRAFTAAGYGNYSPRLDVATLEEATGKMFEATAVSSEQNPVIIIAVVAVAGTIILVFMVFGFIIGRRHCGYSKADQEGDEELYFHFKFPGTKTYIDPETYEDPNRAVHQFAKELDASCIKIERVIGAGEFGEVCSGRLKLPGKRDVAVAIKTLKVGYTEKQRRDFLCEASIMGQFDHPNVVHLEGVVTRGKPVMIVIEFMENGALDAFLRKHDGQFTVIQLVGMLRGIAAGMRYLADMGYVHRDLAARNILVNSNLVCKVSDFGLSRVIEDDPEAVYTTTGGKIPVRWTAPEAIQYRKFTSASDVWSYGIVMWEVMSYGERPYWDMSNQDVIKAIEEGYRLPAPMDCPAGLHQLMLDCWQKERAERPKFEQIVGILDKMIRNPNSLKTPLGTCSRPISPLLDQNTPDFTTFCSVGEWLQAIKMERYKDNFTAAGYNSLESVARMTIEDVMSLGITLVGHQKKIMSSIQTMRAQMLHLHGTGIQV
Receptor tyrosine-protein kinase erbB-4 (Homo sapiens), sequence (Q15303 whole entry): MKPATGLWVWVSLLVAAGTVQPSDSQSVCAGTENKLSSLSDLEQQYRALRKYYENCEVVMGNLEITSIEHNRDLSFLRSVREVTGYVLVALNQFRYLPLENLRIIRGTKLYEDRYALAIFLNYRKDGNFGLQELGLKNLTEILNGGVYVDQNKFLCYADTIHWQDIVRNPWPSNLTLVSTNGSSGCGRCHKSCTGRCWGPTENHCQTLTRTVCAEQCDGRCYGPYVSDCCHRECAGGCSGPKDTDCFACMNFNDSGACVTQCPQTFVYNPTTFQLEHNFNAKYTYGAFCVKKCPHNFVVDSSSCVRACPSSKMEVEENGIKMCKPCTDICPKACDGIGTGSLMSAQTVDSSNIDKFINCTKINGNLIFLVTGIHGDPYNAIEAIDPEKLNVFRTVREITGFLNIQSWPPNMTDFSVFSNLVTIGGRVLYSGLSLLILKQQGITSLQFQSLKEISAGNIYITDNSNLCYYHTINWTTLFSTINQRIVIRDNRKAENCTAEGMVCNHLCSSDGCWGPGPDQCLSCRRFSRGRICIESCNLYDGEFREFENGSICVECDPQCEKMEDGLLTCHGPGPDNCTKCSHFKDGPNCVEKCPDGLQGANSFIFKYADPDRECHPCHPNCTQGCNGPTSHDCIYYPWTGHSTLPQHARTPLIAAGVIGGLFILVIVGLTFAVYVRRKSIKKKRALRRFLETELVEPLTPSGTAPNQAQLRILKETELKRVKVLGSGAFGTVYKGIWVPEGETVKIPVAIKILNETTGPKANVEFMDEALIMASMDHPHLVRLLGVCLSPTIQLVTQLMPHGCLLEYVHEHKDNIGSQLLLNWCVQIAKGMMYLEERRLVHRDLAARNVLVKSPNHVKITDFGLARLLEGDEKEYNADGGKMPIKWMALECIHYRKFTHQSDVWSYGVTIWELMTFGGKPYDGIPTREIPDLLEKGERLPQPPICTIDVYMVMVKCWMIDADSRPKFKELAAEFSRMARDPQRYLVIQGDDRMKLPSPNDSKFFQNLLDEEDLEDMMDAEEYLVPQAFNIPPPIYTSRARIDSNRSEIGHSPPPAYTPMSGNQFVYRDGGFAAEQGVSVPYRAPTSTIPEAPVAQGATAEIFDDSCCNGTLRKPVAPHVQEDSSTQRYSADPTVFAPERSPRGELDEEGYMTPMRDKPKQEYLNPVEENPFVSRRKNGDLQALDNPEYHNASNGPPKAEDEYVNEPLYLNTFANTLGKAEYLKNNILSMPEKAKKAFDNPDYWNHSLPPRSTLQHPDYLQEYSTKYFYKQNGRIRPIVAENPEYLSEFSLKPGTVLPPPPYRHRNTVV
Focal adhesion kinase 1 (Homo sapiens), sequence (Q05397 2-1052 limits assumed): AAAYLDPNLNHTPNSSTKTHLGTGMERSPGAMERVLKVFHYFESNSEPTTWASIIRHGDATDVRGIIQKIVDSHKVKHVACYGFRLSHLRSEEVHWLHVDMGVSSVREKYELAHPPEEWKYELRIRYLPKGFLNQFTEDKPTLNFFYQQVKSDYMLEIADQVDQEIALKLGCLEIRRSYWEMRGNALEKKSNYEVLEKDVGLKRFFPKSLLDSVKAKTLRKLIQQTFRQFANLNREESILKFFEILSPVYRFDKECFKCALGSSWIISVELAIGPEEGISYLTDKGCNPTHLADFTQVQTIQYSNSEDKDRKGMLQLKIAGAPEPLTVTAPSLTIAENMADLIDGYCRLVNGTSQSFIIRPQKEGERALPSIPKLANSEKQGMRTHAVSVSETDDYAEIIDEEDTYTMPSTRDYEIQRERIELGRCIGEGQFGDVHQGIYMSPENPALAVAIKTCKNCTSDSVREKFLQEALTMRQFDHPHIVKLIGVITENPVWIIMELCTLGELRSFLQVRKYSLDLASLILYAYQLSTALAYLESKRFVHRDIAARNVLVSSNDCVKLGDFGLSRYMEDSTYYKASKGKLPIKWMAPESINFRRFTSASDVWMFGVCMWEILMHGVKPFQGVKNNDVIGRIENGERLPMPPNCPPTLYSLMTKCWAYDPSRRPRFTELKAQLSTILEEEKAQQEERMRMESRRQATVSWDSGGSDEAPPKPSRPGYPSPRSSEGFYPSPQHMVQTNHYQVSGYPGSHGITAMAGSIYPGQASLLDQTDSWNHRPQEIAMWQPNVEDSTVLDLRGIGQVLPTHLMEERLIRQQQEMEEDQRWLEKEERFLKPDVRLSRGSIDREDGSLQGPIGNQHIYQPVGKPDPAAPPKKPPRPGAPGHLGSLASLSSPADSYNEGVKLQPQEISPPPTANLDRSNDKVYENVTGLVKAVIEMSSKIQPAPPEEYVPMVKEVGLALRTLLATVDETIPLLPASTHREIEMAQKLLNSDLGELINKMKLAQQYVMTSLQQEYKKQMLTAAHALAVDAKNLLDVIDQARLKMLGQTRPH
Ephrin type-A receptor 5 (Homo sapiens), sequence (P54756 whole entry): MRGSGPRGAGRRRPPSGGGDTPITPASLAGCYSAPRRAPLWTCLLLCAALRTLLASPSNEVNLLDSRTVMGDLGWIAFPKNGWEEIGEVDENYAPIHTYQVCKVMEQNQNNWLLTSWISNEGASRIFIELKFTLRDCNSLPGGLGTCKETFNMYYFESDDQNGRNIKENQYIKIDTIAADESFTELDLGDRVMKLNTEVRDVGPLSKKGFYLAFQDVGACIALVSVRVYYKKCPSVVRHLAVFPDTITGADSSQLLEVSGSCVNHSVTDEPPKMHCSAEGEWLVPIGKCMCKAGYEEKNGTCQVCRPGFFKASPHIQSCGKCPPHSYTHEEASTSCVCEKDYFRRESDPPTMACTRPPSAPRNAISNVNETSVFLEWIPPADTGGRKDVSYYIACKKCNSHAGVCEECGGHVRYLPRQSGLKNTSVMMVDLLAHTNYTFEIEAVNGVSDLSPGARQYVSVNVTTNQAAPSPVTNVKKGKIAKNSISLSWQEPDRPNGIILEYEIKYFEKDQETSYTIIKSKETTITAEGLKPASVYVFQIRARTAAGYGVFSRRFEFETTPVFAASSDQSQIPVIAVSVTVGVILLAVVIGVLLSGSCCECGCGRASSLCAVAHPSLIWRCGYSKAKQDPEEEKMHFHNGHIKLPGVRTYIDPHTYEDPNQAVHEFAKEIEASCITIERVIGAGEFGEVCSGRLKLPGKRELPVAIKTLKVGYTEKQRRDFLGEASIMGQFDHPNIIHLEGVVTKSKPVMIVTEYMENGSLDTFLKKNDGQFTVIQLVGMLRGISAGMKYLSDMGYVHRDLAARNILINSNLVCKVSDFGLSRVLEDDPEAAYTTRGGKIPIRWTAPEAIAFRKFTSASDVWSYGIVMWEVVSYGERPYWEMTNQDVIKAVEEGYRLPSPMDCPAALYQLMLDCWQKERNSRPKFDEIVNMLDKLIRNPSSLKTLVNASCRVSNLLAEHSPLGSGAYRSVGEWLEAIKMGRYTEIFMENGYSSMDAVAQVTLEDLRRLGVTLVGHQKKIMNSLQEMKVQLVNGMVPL

Structure (SMILES) | residual activity [1] [%] | residual activity [2] [%] | residual activity [3] [%] | residual activity [4] [%] | residual activity [5] [%] | residual activity [6] [%] | residual activity [7] [%] | residual activity [8] [%] | residual activity [9] [%] | residual activity [10] [%] | residual activity [11] [%] | residual activity [12] [%] | residual activity [13] [%] | residual activity [14] [%] | residual activity [15] [%]
O=c1cc(N2CCNCC2)oc2c(-c3ccccc3)cccc12 | 77 | 103 | 98 | 88 | 102 | 100 | 100 | 105 | 103 | 97 | 95 | 73 | 105 | – | –
O=C1Cc2c([nH]c3ccc(Br)cc23)-c2ccccc2N1 | 58 | – | 98 | 72 | 95 | 82 | 98 | 76 | 121 | 89 | – | – | 82 | 120 | 71
